Data taken from PubChem BioAssay AID1159580 (chemical genetic matrix, 2015).
Hit rate of the full screen: of about 5,500 compounds, about 2,000 (36%) were called active. About 18% were inconclusive and are not listed. Cut-off read from the data, not from the text of the source: active = normalized growth mostly below about 0.91 (no sharp cut-off); inconclusive = no clear call, values can overlap the other calls; inactive = mostly above about 0.92. Some of the results follow.

Assay: chemical genetic growth profiling, strain panel (AID 1159580);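 note: tested at 20 µM; growth read once vehicle control cultures reached saturation at 30 °C; 1 = growth at the plate median or of vehicle wells; lower values mean less growth of the strain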
Settings: S. cerevisiae deletion strains, growth OD

Measured: normalized growth

O=S(=O)(NCC1CC1)c1ccc(F)c(Cl)c1
inactive: locus YAL013W, strain DEP1, stronger effect = lower value 1 | locus YBR229C, strain ROT2, stronger effect = lower value 1 | locus YCL061C, strain MRC1, stronger effect = lower value 0.999 | locus YDL101C, strain DUN1, stronger effect = lower value 0.994 | locus YDL134C, strain PPH21, stronger effect = lower value 1.01 | locus YDR150W, strain NUM1, stronger effect = lower value 0.945 | locus YEL061C, strain CIN8, stronger effect = lower value 1 | locus YGR078C, strain PAC10, stronger effect = lower value 1 | locus YHR030C, strain SLT2, stronger effect = lower value 0.969 | locus YHR087W, strain rtc3, stronger effect = lower value 1.02 | locus YJR043C, strain POL32, stronger effect = lower value 0.997 | locus YJR075W, strain HOC1, stronger effect = lower value 1.01 | locus YLR039C, strain RIC1, stronger effect = lower value 1.06 | locus YLR058C, strain SHM2 (second series), stronger effect = lower value 1 | locus YLR085C, strain ARP6, stronger effect = lower value 1 | locus YLR262C, strain YPT6, stronger effect = lower value 1 | locus YML094W, strain GIM5, stronger effect = lower value 1.01 | locus YMR219W, strain ESC1, stronger effect = lower value 1 | locus YMR263W, strain SAP30, stronger effect = lower value 1 | locus YNL153C, strain GIM3, stronger effect = lower value 1 | locus YNL298W, strain CLA4 (second series), stronger effect = lower value 1.03 | locus YNL322C, strain KRE1, stronger effect = lower value 0.995 | locus YNR030W, strain Alg12, stronger effect = lower value 0.996 | locus YOL006C, strain TOP1, stronger effect = lower value 1.05 | locus YPL055C, strain LGE1, stronger effect = lower value 1.02 | locus YPL241C, strain CIN2, stronger effect = lower value 0.99 | locus YPR135W, strain CTF4, stronger effect = lower value 1.02
